Rows were chosen to be rich in hits. Some 1.7% of all compounds tested hit in one or more screens of this group.
MOR-DOR ag-1 = OPRM1-OPRD1 heterodimerization agonism | cells, luminescence | P35372+P41143 | activation, % at 9.3 µM | 0.3% of 340,000 active;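 note: 0% = vehicle-treated cells and 100% = reference agonist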
beta cell repl = induces beta-cell replication in MIN6 cells. MIN6 cells proliferation, ATPlite luminescence, 48 h; cells starved in 0.2% serum; 100% = growth in 10% serum. proliferation, % at 10 µM. 0.29% of 330,000 active. AID 2380;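 active = compounds whose signal lies at least 3.5 SD above the mean of all wells on their plate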;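 note: 0% = DMSO-treated cells in low-serum medium and 100% = 10% serum control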
HTR5A inv ag = HTR5A inverse agonism, opioid heterodimer counter-screen | HTR5A cell line, luminescence | inhibition, % at 9.3 µM | 0.083% of 340,000 active; in the data active = inhibition mostly above about 23%, no sharp cut-off; inactive = mostly below about 18%;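 note: 0% = cells with DMSO and 100% = no-cell wells with DMSO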
Target sequence (P47898 whole entry, looked up): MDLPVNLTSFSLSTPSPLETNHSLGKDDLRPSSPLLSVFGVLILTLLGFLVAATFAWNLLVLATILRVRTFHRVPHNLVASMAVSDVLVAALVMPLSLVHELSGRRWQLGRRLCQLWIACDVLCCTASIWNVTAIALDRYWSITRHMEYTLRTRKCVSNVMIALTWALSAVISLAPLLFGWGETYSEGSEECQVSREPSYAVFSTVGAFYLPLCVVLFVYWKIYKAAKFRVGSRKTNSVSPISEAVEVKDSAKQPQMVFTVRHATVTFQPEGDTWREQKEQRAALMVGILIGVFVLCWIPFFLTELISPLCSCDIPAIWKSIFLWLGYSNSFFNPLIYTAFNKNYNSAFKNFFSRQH
OPRM1-OPRD1 inv = inverse agonist of human OPRM1-OPRD1 heterodimerization; inhibition, % at 9.3 µM; cell-based MOR-DOR heterodimer luminescence, inverse agonism; P35372+P41143; 0.21% of 340,000 active; in the data active = inhibition above about 22%, passing the limit was not always enough;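 note: 0% = cells with DMSO and 100% = wells without cells with DMSO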
V-ATPase pH = regulators of yeast V-ATPase proton transport; response, % at 10 µM; S. cerevisiae, pHLuorin cytosolic pH fluorescence; 0.37% of 350,000 active; AID 504577; in the data active = response mostly above about 7.3%, no sharp cut-off; inactive = mostly below about 5.4%; note: actives read high
HTR5A ag ctr = counter-screen for OPRM1-OPRD1 agonists: human HTR5A agonism. P47898. AID 504692. activation, % at 9.3 µM. 0.61% of 340,000 active. HTR5A agonist assay, luminescence, cell-based; in the data active = activation mostly above about 9.5%, no sharp cut-off; inactive = mostly below about 7.6%;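 note: 0% = cells with vehicle only and 100% = reference agonist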
MOR-DOR ag-2 = counter-screen for HTR5A agonists: OPRM1-OPRD1 heterodimerization agonism; shares compounds with HTR5A ag ctr; U2OS counter-screen cells, complementation luminescence, 3 h; activation, % at 9.3 µM; 13% of 800 active; AID 504913
HTR5A ag conf = confirmation of human HTR5A agonists; activation, % at 9.3 µM; shares compounds with HTR5A ag ctr; AID 504915; HTR5A agonist cell assay, luminescence; 17% of 800 active; in the data active = activation above about 17%;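 note: 0% = cells with vehicle only and 100% = full reference agonist response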
An asterisk follows results filed as active; x = no result shown. Cut-off read from the data, not from the text of the source, unless noted: active = activation above about 18%; inactive = the rest.

SMILES	MOR-DOR ag-1	beta cell repl	HTR5A inv ag	OPRM1-OPRD1 inv	V-ATPase pH	HTR5A ag ctr	MOR-DOR ag-2	HTR5A ag conf
COC(=O)C1=C(c2ccc(OC(F)(F)F)cc2)C[C@@H]2CC[C@H]1N2C(=O)N1CCC(C)CC1	1.0	-5.2	1.1	-5.5	3.4	-1.1	x	x
CN(C)c1cc(N)c2c(n1)CCC2 (tested in a mixture with another compound)	-1.0	1.5	-3.3	5.0	-1.0	-2.9	x	x
COc1cc(CNCCc2c[nH]c3ccccc23)cc(OC)c1	-3.5	-4.0	-57.4	16.8	-2.4	15.4*	368.7*	2.1
CN1CCC(c2c[nH]c3ccccc23)C1 (stereo unspecified)	-3.5	-6.0	-106.1	18.2	-1.9	29.0*	22.5*	10.3
COc1ccc2[nH]cc(CCN(C)C)c2c1	-1.4	-1.8	x	7.5	3.0	x	x	x
COc1cc(CNCCc2c[nH]c3ccccc23)cc(OC)c1OC	x	x	x	x	1.7	x	x	x
COc1ccc2c(CCN)c[nH]c2c1	-0.8	-3.9	-190.1	4.8	5.7	31.6*	-1.2	-0.9
CCC1C(c2ccccc2)NC(c2ccccc2)CC1(O)c1ccc(F)cc1 (stereo unspecified)	8.1	-3.4	-43.7	-39.8	-3.3	16.8*	8.9	1.3

Screens deposited in PubChem by several laboratories.
